Inconclusive results are not listed. Calls of active or inactive are those of the source. Unless noted, the call rests on the fitted dose curve; in most records, active means well fitted curve in the direction sought with a large enough effect; inconclusive means small, poorly fitted or top-dose-only effect, or another doubt; inactive means no such curve, though single readings can be large; an effect the other way counts as inactive or inconclusive.
Legend:
[1] = target: ATP-dependent 6-phosphofructokinase (Trypanosoma brucei brucei) (UniProt O15648); assay: qHTS Assay to Find Inhibitors of T. brucei phosphofructokinase: hit validation (AID 492961);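 further: luminescence reports ADP formed as PFK phosphorylates fructose-6-phosphate with ATP; on the % scale 0 is the no-effect control and ±100 the full control effect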
Chain of ATP-dependent 6-phosphofructokinase (Trypanosoma brucei brucei) (O15648 whole entry, looked up): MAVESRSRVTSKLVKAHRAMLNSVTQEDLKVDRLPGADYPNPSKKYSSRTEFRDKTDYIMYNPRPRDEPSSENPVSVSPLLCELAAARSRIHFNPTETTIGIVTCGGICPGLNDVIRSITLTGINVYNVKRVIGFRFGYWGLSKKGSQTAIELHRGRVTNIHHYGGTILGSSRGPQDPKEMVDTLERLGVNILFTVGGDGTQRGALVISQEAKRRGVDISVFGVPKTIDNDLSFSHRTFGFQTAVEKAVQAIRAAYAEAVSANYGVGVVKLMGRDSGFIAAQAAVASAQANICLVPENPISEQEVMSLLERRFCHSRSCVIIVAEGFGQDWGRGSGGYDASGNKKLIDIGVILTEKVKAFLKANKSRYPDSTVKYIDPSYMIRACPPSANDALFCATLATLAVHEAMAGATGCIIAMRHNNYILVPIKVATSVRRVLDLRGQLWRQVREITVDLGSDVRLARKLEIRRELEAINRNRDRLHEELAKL
Outline: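 Measures ADP output of PFK (1.25 nM) at 0.1 mM ATP, 0.5 mM F6P, pH 8.0 TEA buffer with 5 mM MgCl2. No-enzyme wells define full inhibition; uninhibited enzyme wells define zero.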

[2] = target: Ubiquitin carboxyl-terminal hydrolase 1 (Homo sapiens) (UniProt O94782); assay: Inhibitors of USP1/UAF1: Pilot qHTS (AID 504865);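 further: rhodamine fluorescence freed from ubiquitin-rhodamine substrate followed over time; top concentration of the series differs between compounds; on the % scale 0 is the no-effect control and ±100 the full control effect; nearly all actives have a fitted effect of over 35% in size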
Chain of Ubiquitin carboxyl-terminal hydrolase 1 (Homo sapiens) (O94782 whole entry, looked up): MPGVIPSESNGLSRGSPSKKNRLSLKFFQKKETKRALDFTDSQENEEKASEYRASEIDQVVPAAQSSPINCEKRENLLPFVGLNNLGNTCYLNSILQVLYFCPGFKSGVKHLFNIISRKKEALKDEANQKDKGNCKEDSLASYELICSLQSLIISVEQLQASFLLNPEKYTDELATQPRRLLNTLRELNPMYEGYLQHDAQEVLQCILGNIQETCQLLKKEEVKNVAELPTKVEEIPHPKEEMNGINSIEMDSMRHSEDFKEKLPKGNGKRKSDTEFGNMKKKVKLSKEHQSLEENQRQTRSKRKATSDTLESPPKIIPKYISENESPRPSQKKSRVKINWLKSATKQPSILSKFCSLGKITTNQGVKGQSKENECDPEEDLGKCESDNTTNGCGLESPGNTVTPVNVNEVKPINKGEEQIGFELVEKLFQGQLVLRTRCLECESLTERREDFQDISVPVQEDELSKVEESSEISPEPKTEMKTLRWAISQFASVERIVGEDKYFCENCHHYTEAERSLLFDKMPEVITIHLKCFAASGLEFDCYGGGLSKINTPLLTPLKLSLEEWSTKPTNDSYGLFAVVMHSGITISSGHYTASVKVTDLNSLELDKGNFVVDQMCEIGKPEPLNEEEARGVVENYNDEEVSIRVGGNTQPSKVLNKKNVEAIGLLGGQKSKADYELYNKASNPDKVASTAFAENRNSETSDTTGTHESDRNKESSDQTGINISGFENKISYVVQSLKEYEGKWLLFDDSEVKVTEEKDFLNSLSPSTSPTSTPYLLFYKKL
Outline: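 In 50mM HEPES pH 7.8 containing 0.5mM EDTA, 1mM TCEP, 0.1 mg/ml BSA and 0.01% Tween-20, 1nM USP1/UAF1 is exposed to compound for 15 min, then Ub-Rho (150nM final) is added and fluorescence is read over time.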

[3] = target: Luciferin 4-monooxygenase (Photinus pyralis) (UniProt P08659); assay: Biochemical firefly luciferase enzyme assay for NPC (AID 624030);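 further: purified P. pyralis luciferase at 10 nM with luciferin and ATP substrate; 0% = DMSO and -100% = full luciferase inhibition by PTC124 control; nearly all actives have a fitted effect of over 70% in size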
Chain of Luciferin 4-monooxygenase (Photinus pyralis) (P08659 whole entry, looked up): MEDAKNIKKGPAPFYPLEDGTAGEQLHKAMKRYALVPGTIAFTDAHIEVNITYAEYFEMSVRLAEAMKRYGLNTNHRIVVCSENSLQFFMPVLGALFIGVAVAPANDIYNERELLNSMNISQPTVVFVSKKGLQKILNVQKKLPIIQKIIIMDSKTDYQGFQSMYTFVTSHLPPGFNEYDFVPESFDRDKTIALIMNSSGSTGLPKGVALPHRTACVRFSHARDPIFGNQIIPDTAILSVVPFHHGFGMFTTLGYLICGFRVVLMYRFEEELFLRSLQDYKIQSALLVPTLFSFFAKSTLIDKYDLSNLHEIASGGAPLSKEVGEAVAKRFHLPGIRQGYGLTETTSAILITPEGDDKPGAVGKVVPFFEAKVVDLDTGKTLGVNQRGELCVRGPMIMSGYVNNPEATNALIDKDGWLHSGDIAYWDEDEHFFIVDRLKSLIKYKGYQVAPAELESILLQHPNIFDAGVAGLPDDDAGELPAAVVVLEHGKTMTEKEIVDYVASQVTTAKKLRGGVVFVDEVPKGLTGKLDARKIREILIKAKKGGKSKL
Outline: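 Direct inhibition of firefly luciferase enzyme (10 nM final, 50 mM Tris Acetate) assessed by luminescence within 5 minutes. Percent activity scaled between DMSO and PTC124 positive control, with concentration-effect curves classified by fit quality and response.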

[4] = S16 Schwann cell viability assay (CellTiter-Glo assay) (AID 624031);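 further: native untransfected S16 rat Schwann cells; plate controls were DMSO-treated cells for no effect and cell-free wells for full effect; nearly all actives have a fitted effect of over 70% in size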
Outline: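 Counter-screen for cytotoxicity: parental S16 rat Schwann cells lacking the PMP22 reporters, treated 24 h with compound, viability from cellular ATP by CellTiter-Glo luminescence, normalized to DMSO (0%) and no-cell wells.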

[5] = S16 Schwann cell PMP22 intronic element firefly luciferase assay (AID 624032);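 further: plate controls were DMSO for no effect and PTC124 positive control mean for full effect; nearly all actives have a fitted effect of over 30% in size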
Outline: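 Luciferase reporter of PMP22 intronic-element expression in stably transfected S16 rat Schwann cells, read by ONE-Glo luminescence after 24 h compound exposure at 37 C. Activity scaled between DMSO (0%) and positive-control PTC124; concentration-effect curves quality-classified.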

[6] = S16 Schwann cell PMP22 intronic element beta-lactamase assay (AID 624044; calls by dose curve;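 further: 0% = DMSO and -100% = potassium clavulanate positive control; nearly all actives have a fitted effect of over 15% in size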); settings: S16 rat Schwann cells, PMP22 element beta-lactamase FRET, 24 h; ratio activity, negative = inhibition: at 38.3 µM (top of the series)
Outline: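 Beta-lactamase reporter under a PMP22 intronic regulatory element in stable S16 rat Schwann cells; 24 h compound exposure. 460 nm blue signal normalized between DMSO (0%) and potassium clavulanate, with 535 nm FRET tracking viability; curves classed by r2 and response.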

[7] = qHTS profiling for inhibitors of Plasmodium falciparum proliferation (AID 504749);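 further: 0% = DMSO vehicle and full inhibition = artemisinin control; nearly all actives have a fitted effect of over 60% in size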; settings: P. falciparum in erythrocytes, SYBR Green DNA, 72 h, at 28.7 µM (top of the series)
Outline: (§1)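 In a 72 h erythrocytic culture (37 C, humidified, 5% CO2) at 2.5% hematocrit and 0.3% starting parasitemia, compounds were tested; SYBR Green I in detergent lysis buffer stained parasite DNA overnight.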

3D7 = assay: as above; settings: P. falciparum in erythrocytes, SYBR Green DNA, 72 h; series mostly up to 28.7 µM
Outline: as §1

7G8 = assay: as above; settings: P. falciparum in erythrocytes, SYBR Green DNA, 72 h; series mostly up to 28.7 µM
Outline: as §1

AA1029 = assay: as above; settings: P. falciparum in erythrocytes, SYBR Green DNA, 72 h; series mostly up to 28.7 µM
Outline: as §1

AS120 = assay: as above; settings: P. falciparum in erythrocytes, SYBR Green DNA, 72 h; series mostly up to 28.7 µM
Outline: as §1

ATS189 = assay: as above; settings: P. falciparum in erythrocytes, SYBR Green DNA, 72 h; series mostly up to 28.7 µM
Outline: as §1

ATS95 = assay: as above; settings: P. falciparum in erythrocytes, SYBR Green DNA, 72 h; series mostly up to 28.7 µM
Outline: as §1

C2A = assay: as above; settings: P. falciparum in erythrocytes, SYBR Green DNA, 72 h; series mostly up to 28.7 µM
Outline: as §1

CP185 = assay: as above; settings: P. falciparum in erythrocytes, SYBR Green DNA, 72 h; series mostly up to 28.7 µM
Outline: as §1

CP191 = assay: as above; settings: P. falciparum in erythrocytes, SYBR Green DNA, 72 h; series mostly up to 28.7 µM
Outline: as §1

CP192 = assay: as above; settings: P. falciparum in erythrocytes, SYBR Green DNA, 72 h; series mostly up to 28.7 µM
Outline: as §1

CP194 = assay: as above; settings: P. falciparum in erythrocytes, SYBR Green DNA, 72 h; series mostly up to 28.7 µM
Outline: as §1

CP201 = assay: as above; settings: P. falciparum in erythrocytes, SYBR Green DNA, 72 h; series mostly up to 28.7 µM
Outline: as §1

CP203 = assay: as above; settings: P. falciparum in erythrocytes, SYBR Green DNA, 72 h; series mostly up to 28.7 µM
Outline: as §1

CP211 = assay: as above; settings: P. falciparum in erythrocytes, SYBR Green DNA, 72 h; series mostly up to 28.7 µM
Outline: as §1

CP215 = assay: as above; settings: P. falciparum in erythrocytes, SYBR Green DNA, 72 h; series mostly up to 28.7 µM
Outline: as §1

CP217 = assay: as above; settings: P. falciparum in erythrocytes, SYBR Green DNA, 72 h; series mostly up to 28.7 µM
Outline: as §1

CP237 = assay: as above; settings: P. falciparum in erythrocytes, SYBR Green DNA, 72 h; series mostly up to 28.7 µM
Outline: as §1

CP238 = assay: as above; settings: P. falciparum in erythrocytes, SYBR Green DNA, 72 h; series mostly up to 28.7 µM
Outline: as §1

CP247 = assay: as above; settings: P. falciparum in erythrocytes, SYBR Green DNA, 72 h; series mostly up to 28.7 µM
Outline: as §1

CP250 = assay: as above; settings: P. falciparum in erythrocytes, SYBR Green DNA, 72 h; series mostly up to 28.7 µM
Outline: as §1

CP252 = assay: as above; settings: P. falciparum in erythrocytes, SYBR Green DNA, 72 h; series mostly up to 28.7 µM
Outline: as §1

CP256 = assay: as above; settings: P. falciparum in erythrocytes, SYBR Green DNA, 72 h; series mostly up to 28.7 µM
Outline: as §1

CP260 = assay: as above; settings: P. falciparum in erythrocytes, SYBR Green DNA, 72 h; series mostly up to 28.7 µM
Outline: as §1

CP262 = assay: as above; settings: P. falciparum in erythrocytes, SYBR Green DNA, 72 h; series mostly up to 28.7 µM
Outline: as §1

CP265 = assay: as above; settings: P. falciparum in erythrocytes, SYBR Green DNA, 72 h; series mostly up to 28.7 µM
Outline: as §1

CC[C@@H]1/C=C(\C)C[C@H](C)C[C@H](OC)[C@H]2O[C@@](O)(C(=O)C(=O)N3CCCC[C@H]3C(=O)O[C@H](/C(C)=C/[C@@H]3CC[C@H](Cl)[C@H](OC)C3)[C@H](C)[C@@H](O)CC1=O)[C@H](C)C[C@@H]2OC
inactive: Potency [1] | Potency [2] | Potency [3] | Potency [4] | Potency [5] | Potency [6] | activity, negative = inhibition ([7]; parasite line A) 10.4% | activity, negative = inhibition ([7]; parasite line B) 3.17% | Potency (3D7) | Potency (7G8) | Potency (AA1029) | Potency (AS120) | Potency (ATS189) | Potency (ATS95) | Potency (C2A) | Potency (CP185) | Potency (CP191) | Potency (CP192) | Potency (CP194) | Potency (CP201) | Potency (CP203) | Potency (CP211) | Potency (CP215) | Potency (CP217) | Potency (CP237) | Potency (CP238) | Potency (CP247) | Potency (CP250) | Potency (CP252) | Potency (CP256) | Potency (CP260) | Potency (CP262) | Potency (CP265)
